Consider 27 compounds from PubChem BioAssay AID602247 (The Scripps Research Institute Molecular Screening Center, 2012).

In all, about 360,000 compounds went through this assay and about 80 (0.02%) were called active. Only a selection was taken, and actives are over-represented in it overall. Values without a mark were called inactive.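 The calls were made as follows: active = activation above the run cutoff, the mean activation of all test compounds plus 3 SD (cut at about 40% in these data); inactive = the rest.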

The nature of this test: ATP EC20 calcium response enhancers, parental CHO-K1 – cell-based, Fluo-8 calcium fluorescence, full deck, 1536-well, counter-screen for M1 PAM project, primary screen (AID 602247).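 Also: peak over basal fluorescence ratio in a 140 s read after ATP addition.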 Particulars: parental CHO-K1, ATP EC20, Fluo-8 calcium fluorescence; at 3 µM; hits give high values; 0% at ATP EC20, 100% at ATP max. For orientation: The purpose of a counterscreen is to sort out artefacts and off-target activity.
In the case of `O=C1c2ccncc2C(=O)N1C1CCCCC1`, the activation is 15.5%.
The result for `CCc1ccc(OCC(=O)NCC(c2ccc(Cl)cc2)N2CCCCC2)cc1` (configuration not stated) reads 11%; that for `O=C(CSc1nnnn1-c1ccc2c(c1)CCC2)Nc1ccc2c(c1)OCCO2`, -11.2%; that for `Cc1cc(C(=O)CC#N)c(C)n1CC(F)(F)F`, 13.3%.
In the case of `CCC(C(=O)Nc1ccc(C(C)C)cc1)c1ccccc1` (configuration not stated) it was 7.1%; in that of `COc1ccc(C)cc1N(CC(=O)N1CCCC1)S(=O)(=O)c1ccccc1`, 9.46%; in that of `NC1=NC(=O)C2(COC(c3ccccc3Cl)OC2)S1` (configuration not stated), 19%.
On to `CC(C)CC(=O)c1c[nH]c(C(=O)NCc2ccccc2)c1`, for which the activation was 0.92%.
On to `CC(=O)NC1C(Oc2ccc(C)cc2)OC2COC(c3ccco3)OC2C1O` (configuration not stated), for which the activation was -5.49%.
In the case of `CCC(C)NC(=O)C1CCC(=O)N1Cc1ccc(C)cc1` (configuration not stated) it was 19.6%.
In the case of `CSc1ccc(S(=O)(=O)NCC(=O)OCC(=O)NC2(C#N)CCCCC2)cc1[N+](=O)[O-]` it was -4.9%; in that of `O=C(Nc1cccnc1)c1cc2cc(Br)ccc2oc1=O`, -7.52%; in that of `COc1ccc(S(=O)(=O)N2CN(CCc3ccc(OC)c(OC)c3)c3nc4ccccc4nc32)cc1`, 1.88%.
Turning to `CC(NC(=O)CN(C)S(=O)(=O)c1ccc(F)cc1)C1CC2CCC1C2` (configuration not stated), the activation is 9.24%.
With `C=CCn1c(COc2ccccc2F)nnc1SCC(=O)N1CC(=O)Nc2ccccc21`, the activation is 15.7%.
The result for `O=C(CC(NCCN1CCOCC1)C(=O)O)Nc1cccc(Cl)c1` (configuration not stated) reads 20.9%; that for `O=C(OCC(=O)N1CCCCCC1)c1ccc(Cl)nc1`, 21.8%.
In the case of `NC1=NC2(CCCCC2)N(c2ccc(F)cc2F)C(N)=N1` it was -9.48%.
For `Cc1ccc(/C=C2\CCn3c2nc2cc(C(=O)O)ccc2c3=O)c(C)c1`, the activation was 17.1%.
Take `O=C1c2cccc3cccc(c23)C(=O)N1c1cccc(O)c1`: the activation is 12.7%.
Take `O=C(O)c1cccc2c1C(=O)N(C1CCCCC1)C2`: the activation was 12.5%.
In the case of `O=C(CCCCCn1c(=S)[nH]c2ccsc2c1=O)NC1CCCCC1` it was 16.9%; in that of `CCOc1ccccc1NC(=O)NC1CCCCCCC1`, 20%.
In the case of `C/C(=N\NC(=O)COc1ccc(C)cc1[N+](=O)[O-])c1ccc2c(c1)OCCO2` it was 4.27%.
The result for `C=CCOc1ccccc1NC(=O)CN1C(=O)CNC1=O` reads 13.6%; that for `C/C(CCc1ccccc1)=N\NC(=O)c1ccc(CN2CCOCC2)cc1`, 10.1%; that for `O[C@@H]1C[C@H](c2ccccc2)N(Cc2cccs2)C[C@H]1n1cc(C2CC2)nn1`, 31.2%.
